Measurements published in PubChem BioAssay AID588591 (National Center for Advancing Translational Sciences (NCATS), 2011).
Screen size: about 390,000 compounds; about 4,700 (1.2%) were called active. Inconclusive results (about 4%) are left out. Calls follow the shape of the dose curve; as a rule, active = well fitted inhibition curve with a large enough effect; inconclusive = small, poorly fitted or top-dose-only effect, or another doubt; inactive = no such curve, though single readings can be large or run the other way. Only a selection was taken, and actives are over-represented in it overall.

target: DNA polymerase eta (Homo sapiens) (UniProt Q9Y253); assay: qHTS for Inhibitors of Polymerase Eta; details: recombinant Pol eta, fluorescent DNA replication assay; series mostly up to 114 µM
Method in brief: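 Pol eta at 10 nM preincubated with compounds 15 min at room temperature; reaction started with fluorescent substrate (50 nM final) and read kinetically at 0 and 10 min.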
Potency is read from the fitted curve at half-maximal effect.

Sequence of DNA polymerase eta (Homo sapiens) (Q9Y253 whole entry, looked up): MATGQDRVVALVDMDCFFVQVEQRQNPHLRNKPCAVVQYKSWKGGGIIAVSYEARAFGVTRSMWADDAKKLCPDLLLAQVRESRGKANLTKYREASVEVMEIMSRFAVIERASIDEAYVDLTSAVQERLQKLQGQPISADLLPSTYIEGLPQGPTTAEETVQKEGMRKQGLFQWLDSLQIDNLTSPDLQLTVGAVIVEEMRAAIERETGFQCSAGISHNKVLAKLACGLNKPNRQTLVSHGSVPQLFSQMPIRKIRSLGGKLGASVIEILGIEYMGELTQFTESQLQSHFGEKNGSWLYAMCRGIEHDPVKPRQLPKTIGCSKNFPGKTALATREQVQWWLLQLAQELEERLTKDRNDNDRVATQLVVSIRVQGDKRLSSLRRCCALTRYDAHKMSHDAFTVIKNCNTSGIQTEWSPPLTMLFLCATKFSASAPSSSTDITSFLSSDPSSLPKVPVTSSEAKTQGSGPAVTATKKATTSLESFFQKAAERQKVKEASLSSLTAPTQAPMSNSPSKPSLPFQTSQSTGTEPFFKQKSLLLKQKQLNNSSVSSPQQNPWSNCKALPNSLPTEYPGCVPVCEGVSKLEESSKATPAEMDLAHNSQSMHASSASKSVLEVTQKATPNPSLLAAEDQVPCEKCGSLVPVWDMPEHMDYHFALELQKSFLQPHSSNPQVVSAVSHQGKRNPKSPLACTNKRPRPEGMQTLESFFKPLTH

Potency, active:
O=C(c1ccc(CS(=O)(=O)c2ccccc2)o1)N1CCN(c2ccccc2)CC1 50.1 µM, Cc1c(Cl)cnc(NC(=O)COC(=O)C2CCCC2)c1Cl 35.5 µM, Cc1ccc(OCCSc2nc(-c3cccs3)nc3cc(=O)[nH]n23)cc1Cl 79.4 µM, COC(=O)C1=C(C)NC2=C(C(=O)c3ccccc32)C1c1ccc(-c2ccc(C(=O)O)cc2)o1 (centres undefined) 31.6 µM, COc1ccccc1C(=O)N/C(=C/c1ccco1)C(=O)Nc1ccc(C(=O)O)cc1 17.8 µM, O=[N+]([O-])c1ccc(C=Nc2ccc(Cl)cc2Cl)s1 89.1 µM, C1=C(N2CCOCC2)/C(=C/c2nc3ccccc3[nH]2)CC1 20 µM, CC(Oc1ccccc1)C(=O)Nc1oc(-c2ccco2)c(-c2ccco2)c1C#N (centres undefined) 20 µM, O=C1NN(c2ccccc2)C(=O)/C1=C/c1ccc(-c2cccc(C(=O)O)c2)o1 20 µM, Cc1ccc(/C=C2\CCn3c2nc2cc(C(=O)O)ccc2c3=O)c(C)c1 79.4 µM

Potency, inactive:
COc1cc(NS(=O)(=O)c2ccc(NC(=S)NC(=O)c3ccccc3)cc2)nc(OC)n1, Cc1cccc(NC(=O)CSCC(=O)Nc2nnc(C3CC3)s2)c1, CCS(=O)(=O)N1CCc2cc(C(=O)NCc3ccc(OC)cc3)ccc21, COc1ccc(NC(=O)CSc2nc3ccccc3[nH]2)cc1, Cc1cccc(NC(=O)CSc2nc3c(oc4ccccc43)c(=O)n2-c2ccc(F)cc2)c1, COc1cc(NS(=O)(=O)c2ccc3c(c2)OCC(C(=O)N2CCCC2)O3)cc(OC)c1 (centres undefined), Cc1cc(C(=O)Nc2cccc(C(F)(F)F)c2)c2c(C)nn(-c3cccc(F)c3)c2n1, Cc1ccccc1C(=O)N1CCC(C(=O)Oc2ccc(C#N)cc2)CC1, Oc1ccc(-c2nc3ccc(Cl)cn3c2Nc2ccc3c(c2)OCO3)cc1, O=C(CC1N=C2c3ccccc3N=C(SCc3cccc(Cl)c3)N2C1=O)NCc1ccc2c(c1)OCO2 (centres undefined), COc1ccc(Cl)cc1NC(=O)CSc1nc(=O)[nH]c2c1CCCC2, O=c1n(Cc2cccc(C(F)(F)F)c2)c2ccccc2c2nc(-c3ccccc3)nn12, O=S(=O)(NCCc1nnc2ccc(SCc3ccc(Cl)cc3Cl)nn12)c1ccccc1, COc1ccccc1CNC(=O)c1ccc(CS(=O)c2ccccc2Cl)o1 (centres undefined), COc1ccccc1CNC(=O)C(=O)NCC(c1cccs1)S(=O)(=O)c1cccs1 (centres undefined), C[C@@H]1O[C@@H](OC[C@H]2O[C@@H](Oc3c(-c4ccc(O)cc4)oc4cc(O)cc(O)c4c3=O)[C@H](O)[C@@H](O)[C@@H]2O)[C@H](O)[C@H](O)[C@H]1O, Cc1cc(=O)[nH]c(SCc2ccc(Cl)cc2)n1, Cc1ccc(C)c(N2CCN(C(=O)Cn3ncc4c(=O)oc5ccc(C)cc5c43)CC2)c1, CCC(=O)N1CCc2cc(S(=O)(=O)NCCC(=O)Nc3cccc(C)c3C)ccc21, Cc1cccc(NC(=O)NC2(C)CCS(=O)(=O)C2)c1 (centres undefined), COc1cc(OC)c(C2C=C(C(=O)O)Nc3ncnn32)cc1OC (centres undefined), Cc1ccc(S(=O)(=O)N2CCOCC2)cc1NC(=O)c1ccncc1, COc1ccc(OC)c(NC(=O)CN2CCCN(Cc3cc(C)ccc3C)S2(=O)=O)c1, Cc1ccc(CNC(=O)c2c(O)nc3c(C)cccn3c2=O)cc1, CCN(CCCNC(=O)c1cc2c(=O)n(CC)c3ccccc3c2s1)Cc1ccccc1, CCOC(=O)c1ccc(N2C(=O)c3[nH]nc(-c4ccccc4)c3C2c2ccc(C(C)C)cc2)cc1 (centres undefined), CCc1ccccc1N1C(=O)CN(S(=O)(=O)CC)CC1(C)C(=O)NC1CCCCC1 (centres undefined), O=C1/C(=C/c2cccs2)SC(=S)N1C1CCS(=O)(=O)C1 (centres undefined), COC(=O)c1ccccc1NC(=O)c1cc(-c2ccccc2O)no1, O=C(CC1C(=O)N(c2ccccc2)C(=O)N1CCc1cccs1)Nc1ccc(F)cc1 (centres undefined), Cc1cc(C)c2oc(C(=O)Nc3ccc(S(=O)(=O)N(C)c4ccccc4)cc3)cc(=O)c2c1, COc1ccc(NC(=O)CN2CCCN(Cc3ccccc3)S2(=O)=O)cc1, O=C(CCNC(=O)c1ccc([N+](=O)[O-])cc1)Nc1ccccc1N1CCOCC1, Cc1ccc(OCC(=O)OCc2cc(=O)n3nc(C4CC4)sc3n2)cc1
